# Out of some 190,000 compounds screened, about 130 (0.068%) were called active. The list comes from a sample in which actives are over-represented; it also holds similar structures and randomly drawn compounds. Values without a mark were called inactive. Rule as the data show it: active = inhibition above about 40%; inactive = the rest.
# Target: ATP-dependent translocase ABCB1 (Homo sapiens) (UniProt P08183)
# Test: ABCB1 efflux pump inhibitors, primary screen, cell-based, multiplex, flow cytometry, ABCG2 counter-screen (AID 1326);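 also: 0% = vehicle and 100% = reference inhibitor; higher value means more JC-1 retained so stronger ABCB1 efflux block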
# Details: CCRF-Adr cells, JC-1 efflux, at 6.6 µM, stronger effect = higher value
# ATP-dependent translocase ABCB1 (Homo sapiens), sequence (P08183 whole entry, looked up): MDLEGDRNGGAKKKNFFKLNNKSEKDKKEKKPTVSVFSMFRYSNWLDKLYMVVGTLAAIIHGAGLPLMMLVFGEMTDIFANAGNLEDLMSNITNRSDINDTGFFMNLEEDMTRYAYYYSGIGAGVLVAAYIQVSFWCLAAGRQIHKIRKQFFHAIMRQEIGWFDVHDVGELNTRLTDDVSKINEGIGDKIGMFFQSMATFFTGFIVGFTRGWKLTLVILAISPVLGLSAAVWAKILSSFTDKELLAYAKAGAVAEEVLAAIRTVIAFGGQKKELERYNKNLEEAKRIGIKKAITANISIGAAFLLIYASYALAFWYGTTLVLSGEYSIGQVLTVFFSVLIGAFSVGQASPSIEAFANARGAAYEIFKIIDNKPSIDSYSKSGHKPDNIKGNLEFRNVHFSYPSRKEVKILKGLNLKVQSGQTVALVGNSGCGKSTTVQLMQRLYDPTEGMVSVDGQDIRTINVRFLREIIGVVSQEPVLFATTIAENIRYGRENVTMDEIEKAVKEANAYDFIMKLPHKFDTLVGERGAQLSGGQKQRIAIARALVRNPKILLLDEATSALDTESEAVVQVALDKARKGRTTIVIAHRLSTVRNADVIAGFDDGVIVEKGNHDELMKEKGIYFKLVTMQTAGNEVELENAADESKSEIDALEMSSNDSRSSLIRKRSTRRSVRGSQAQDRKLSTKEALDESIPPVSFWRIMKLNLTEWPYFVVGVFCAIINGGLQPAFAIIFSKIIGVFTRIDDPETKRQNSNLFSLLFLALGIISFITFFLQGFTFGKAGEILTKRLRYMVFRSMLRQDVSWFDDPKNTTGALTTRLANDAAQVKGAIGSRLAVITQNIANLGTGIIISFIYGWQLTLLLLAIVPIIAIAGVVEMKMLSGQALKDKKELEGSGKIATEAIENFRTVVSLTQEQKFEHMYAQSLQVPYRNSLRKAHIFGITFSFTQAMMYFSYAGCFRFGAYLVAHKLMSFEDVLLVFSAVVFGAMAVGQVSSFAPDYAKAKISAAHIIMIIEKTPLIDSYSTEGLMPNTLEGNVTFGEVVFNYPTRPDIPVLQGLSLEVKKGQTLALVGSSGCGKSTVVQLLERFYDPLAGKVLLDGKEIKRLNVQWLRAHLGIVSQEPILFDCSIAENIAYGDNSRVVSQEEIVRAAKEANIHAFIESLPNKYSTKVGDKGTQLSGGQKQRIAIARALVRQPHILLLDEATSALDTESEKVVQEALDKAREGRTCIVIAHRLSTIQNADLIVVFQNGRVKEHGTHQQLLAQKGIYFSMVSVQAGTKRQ
row,SMILES,inhibition
1,CNC(=O)C(=O)N/N=C/c1ccccn1,-0.01%
2,COCC(C)n1c(C)cc(C(=O)COc2ccc(C)nc2[N+](=O)[O-])c1C (stereo not given),0%
3,Nc1nc(SCC(=O)NN(c2ccccc2)c2ccccc2)n[nH]1,0.84%
4,Cc1ccccc1Nc1scc(-c2ccc(Br)cc2)[n+]1-c1ccccc1C,-2.63%
5,Cc1cccc2cc(CN(Cc3cccs3)C(c3nnnn3C3CCCC3)C(C)C)c(=O)[nH]c12 (stereo not given),61.7% (active)
6,COc1cc2[nH]c(=O)n(Cc3ccc(C(=O)NC4CCN(Cc5ccccc5)CC4)cc3)c(=O)c2cc1OC,0%
7,CCC(C)(C)NC(=O)C(c1cccc(OC)c1OC)N(CC(C)C)C(=O)CCC(=O)Nc1cc(C)on1 (stereo not given),1.31%
8,c1ccc2c(c1)OCCOCCOCCO2,0.51%
9,COc1cc(C(=S)NCc2ccccc2)cc(Br)c1O,-0.65%
10,O=C1N/C(=N\N=C\c2ccco2)SC1Cc1ccc(F)cc1 (stereo not given),-0.31%
11,COc1cc2[nH]c(=S)n(Cc3ccc(F)cc3)c(=O)c2cc1OC,0.4%
12,O=S(=O)(c1ccc(-c2ccccc2)cc1)N1CCCC1,1.29%
13,Cc1ccc(C)c(NC(=O)CCC(=O)N/N=C2/CC(=O)CC(C)(C)C2)c1,0.24%
14,COc1ccc(Cn2c(=O)cc(C)[nH]c2=S)cc1,1.2%
15,CC/C(=N\NC(=O)c1ccccc1Cl)c1ccc(Br)s1,1.38%
16,CC(C)OCCCNC(=O)c1ccc(C2SCC(=O)N2Cc2ccco2)cc1 (stereo not given),1.04%
17,Cc1cc(/C=C2/SC(=O)N(CC(=O)N3CCCC3)C2=O)ccc1N1CCOCC1,1.48%
18,CN(C)CCOc1ccc(Cl)cc1C(C)(C)C,0.53%
19,Cc1ccc2c(c1)C1CN(C)CCC1N2C(=S)Nc1ccc(Cl)cc1Cl (stereo not given),-0.2%
20,COc1ccc2c(-c3ccccc3)cc(SCC(=O)N(C)C3CCS(=O)(=O)C3)nc2c1 (stereo not given),1.15%
21,CCCNCc1cc(OCC)c(OCC(=O)Nc2ccccc2)cc1Br,0.07%
22,COC(=O)c1ccc(CSc2nncn2N)cc1,-0.7%
23,O=C(c1ccc(N2CCOCC2)c([N+](=O)[O-])c1)N1CCN(S(=O)(=O)c2cccs2)CC1,0.44%
24,Cc1ccccc1C1=NC(C(F)(F)F)(C(F)(F)F)c2c(n(-c3ccc(F)cc3)c(=O)[nH]c2=O)N1,0%
25,O=S(=O)(c1ccccc1)c1nc(-c2ccccc2F)oc1NCc1cccnc1,5.26%
26,CCC1CCCCN1S(=O)(=O)Cc1ccccc1Cl (stereo not given),2.08%
27,CCCN1CNC(=S)N(CCc2ccccc2)C1,0.53%
28,N=C1C(c2nc3ccccc3s2)=C(O)CN1NC(=O)c1ccc([N+](=O)[O-])cc1,-0.23%

row,SMILES,inhibition
1,CC(=O)c1ccc(NC(=O)C(C)NCc2ccc(Cl)cc2)cc1 (stereo not given),0.85%
2,COc1ccc(CCNC(=O)CSc2nc3[nH]ncc3c(=O)n2-c2cccc(C(F)(F)F)c2)cc1OC,0.5%
3,Cc1ccc(C)c(-n2nnnc2SCC(=O)c2c(N)n(C)c(=O)n(C)c2=O)c1,-0.82%
4,CCc1ccc(Nc2nnc(SCC(=O)c3ccc4c(c3)NC(=O)CO4)s2)cc1,-0.13%
5,Cc1c(C(=O)c2cccc([N+](=O)[O-])c2)c2ccccn2c1CCC#N,2.01%
6,C=CCc1cccc2cc(C(=O)NC3CCCC3)c(=O)oc12,1.75%
7,CCCCN1C(=S)NC[C@@H]1C(C)CC (stereo not given in full),0.02%
8,CN1CCN(C(c2cc3cc4c(cc3[nH]c2=O)OCCO4)c2nnnn2C2CCCC2)CC1 (stereo not given),0.88%
9,COc1ccc(C(=O)Nc2ccc(N3CCC(C)CC3)cc2)cc1Br,1.32%
10,Cc1ccc(C)c(NS(=O)(=O)c2ccc(OCC(=O)NCc3cccnc3)cc2)c1,-0.02%
11,Cc1ccccc1-c1n[nH]c(=S)n1C,-0.08%
12,Cc1ccc(C(=O)N/C(=C/c2cccnc2)C(=O)O)cc1,0.02%
13,O=C(NNC(=S)NC(=O)c1cn(-c2ccccc2)nc1-c1ccccc1)c1ccncc1,-0.12%
14,COc1ccc(CNC(=O)COC(=O)/C=C/c2ccc(S(=O)(=O)N3CCOCC3)cc2)cc1,-0.38%
15,Cc1ccc(OCC(O)CN2CCN(CC(O)COc3ccc(C)cc3Cl)CC2)c(Cl)c1 (stereo not given),77.3% (active)
16,CC(C)CCN1CCN(C/C=C/c2ccco2)CC1CCO (stereo not given),0.24%
17,COC(=O)c1ccc(OCC(O)CN(CCO)CC(O)Cn2ccc3ccccc32)cc1 (stereo not given),0.69%
18,COc1cc(OC)c(C(=O)N2CCCC2)cc1OC,1.33%
19,CC1CN(CCCOc2ccccc2-c2ccccc2)CC(C)O1 (stereo not given),3.45%
20,Cc1nnc(SCCCCSc2nnc(C)c(=O)[nH]2)[nH]c1=O,1.4%
21,O=C(NCCc1ccccc1)C1CCC(Cn2c(=O)c3ccccc3n(Cc3cccnc3)c2=O)CC1 (stereo not given),4.02%
22,CNC(=S)N1CCC(NC(=O)C(Cc2ccc(F)cc2)NC(C)=O)CC1 (stereo not given),0.7%
23,CN(C)c1ccc(/C=N/NC(=O)C(O)c2ccc(Br)cc2)cc1 (stereo not given),0.7%
24,Cc1ccsc1C1C(C#N)=C(N)OC2=C1C(=O)CC(C)(C)C2 (stereo not given),0.69%
25,CCN(CC)CCNS(=O)(=O)c1ccc(/C=C/C(=O)O)cc1,0.17%
26,COC(=O)c1ccc(C(NC(=O)OCc2ccccc2)/C(C)=C/[C@@H](C)C(=O)NCc2ccc(OC)c(OC)c2)cc1 (stereo not given in full),9.15%
27,CC(=O)Nc1ccc(C(=O)CSc2nc3ccc(C)cc3[nH]2)cc1,-0.95%
